The list is a sample of the results.
aSyn UTR act: Activators via SNCA 5'UTR binding, MLPCN. alpha-synuclein 5'UTR reporter, activators screen. activity score, % (tested at 7.5 µM), hits read low. 300,000 compounds, 7.1% hits. AID 1814, 2009; in the data active means activity score below about -60%
* = called active by the depositor.

SMILES	aSyn UTR act
COc1ccc(C)cc1NC(=O)Nc1ccc(C(=O)N2CCCC2)cc1	-63.7*
CCCc1cc(=O)n2[nH]c(-c3ccc(Cl)cc3)cc2n1	-141.0*
O=C(Cc1cccs1)N/N=C/C(Br)=C/c1ccccc1	-257.8*
Cc1nn(-c2ccc(C(=O)O)cc2)c(N)c1-c1ccccc1	-178.9*
O=C(/C=C/Nc1ccc(F)c(F)c1)c1cccs1	-374.4*
Cc1cc(=O)[nH]c(N/N=C/c2cc(C)n(-c3ccccc3)c2C)n1	-63.4*
Cn1c(=O)oc2cc(S(=O)(=O)N3CCCC(C(=O)NC4CCCc5ccccc54)C3)ccc21 (stereo not given)	63.1
CN(C)/C=C/C(=O)c1ccc(-n2cccc2)cc1	-88.2*
O=C(COc1ccc(Br)cc1)Nc1ccc(-c2nnc(-c3ccco3)o2)cc1	-80.4*
COc1ccc2cc(/C=N/NC(=O)c3ccc(CN(c4ccc(C)c(C)c4)S(C)(=O)=O)cc3)c(Cl)nc2c1	64.8
Cc1ccc(N=Cc2cccc(O)c2O)c(C)c1	-62.5*
COc1ccc(NC(=O)C(=O)c2cn(CC(=O)N3CCCC3)c3ccccc23)cc1	104.6
CCOC(=O)c1cc(-c2ccc3c(c2)OCCO3)n[nH]1	-173.7*
CCn1cnc2sc(C(=O)Oc3cccc(C)c3)c(C)c2c1=O	-66.6*
COc1cccc(N2CCN(c3ncnc4c3[nH]c3ccccc34)CC2C)c1 (stereo not given)	-73.5*
CCN1CCN(S(=O)(=O)c2ccc(Cl)c(C(=O)NCCc3ccccc3)c2)CC1	-68.8*
Cc1ccccc1/C(N)=N/OC(=O)c1ccc(F)cc1	-176.8*
CCOC(=O)/C=C/c1ccc2oc3ccccc3c(=O)c2c1	-190.9*
O=C(Nc1ccccc1)N1CC=C(c2ccccc2)CC1	-176.9*
COc1ccc(C2Nc3ccccc3C(=O)N2c2ccc(C)cc2)cc1Cn1nc(C)c([N+](=O)[O-])c1C (stereo not given)	-104.5*
Cc1cc2n(n1)SC(Nc1ccc(F)c(Cl)c1)N2 (stereo not given)	-76.9*
Cc1nc2c3cnn(-c4ccc(C)c(C)c4)c3ncn2n1	-191.0*
Cc1cc(CNC(=O)c2cccc(OC3CCN(S(=O)(=O)N(C)C)CC3)c2)on1	-138.6*
Fc1ccc(CNc2ccccn2)cc1	-77.7*
COc1ccc(/C=C/C(=O)Nc2cccc(S(=O)(=O)NC3=NCCCCC3)c2)cc1	-67.4*
SMILES	aSyn UTR act
O=C(Nc1ccc2oc(-c3ccccc3Cl)nc2c1)c1ncn[nH]1	-153.2*
Cc1ccc(C(=O)Nc2ncc([N+](=O)[O-])s2)cc1	68.9
CC(C)(C)C(=O)Nc1ccc(NC(=O)c2ccco2)nc1	101.6
COc1cc(C(=O)/C=C/c2cccnc2)ccc1O	-106.7*
COc1cc(Cl)ccc1OCc1cc(C(=O)N(C)Cc2cccc3cnccc23)no1	-76.7*
COc1ccc(-c2ccc(SC)nn2)cc1	75.0
Cc1cc(=O)oc2cc(NC(=O)c3cccc(S(=O)(=O)N(C)C)c3)ccc12	-111.5*
Cc1cc(/C=C(\C#N)C(=O)NCc2ccco2)c(C)n1C1CCCC1	-137.5*
Clc1ccc(-c2n[nH]c3c2Cc2ccccc2-3)cc1Cl	-66.3*
Cc1ccc2oc(-c3ccco3)nc2c1	-137.0*
C/C(=C/c1oc2ccc(O)cc2c1[N+](=O)[O-])N(C)C	-95.6*
Cc1ccc(-c2cc(C(=O)N3CCCc4ccccc43)no2)cc1	-150.2*
COC(=O)c1nn(-c2ccc(-c3ccccc3)cc2)cc1O	67.0
CCc1ccc(C(=O)COC(=O)c2cccs2)cc1	-139.0*
O=C(Nc1nnc(S(=O)(=O)N2CCOCC2)s1)c1cccc(F)c1	-101.9*
CCOCCCNC(=O)c1cc2c(-c3ccc(Cl)cc3)nn(C)c2s1	-61.5*
O=C(c1cc2cc(Br)ccc2o1)N1CCOCC1	-84.9*
CCOC(=O)c1c(C)[nH]c(C(=O)OCC(=O)NCCc2ccc(OCC)c(OCC)c2)c1C	60.1
CC1CCc2nc(NC(=O)C3COc4ccccc4O3)sc2C1 (stereo not given)	63.1
CCOc1cccc(C(=O)NC(=S)Nc2cccnc2)c1	-142.1*
COc1ccc(Cc2nc3ccc(C(=O)N4CCOCC4)cc3o2)cc1	-125.4*
CCCc1cc(=O)n2[nH]c(-c3ccc(C)cc3)cc2n1	-128.9*
Cc1ccc(C(=O)Nc2ccc([N+](=O)[O-])cn2)o1	-93.3*
Cc1ccc(-c2nc3ncccc3o2)cc1NC(=O)c1ccc([N+](=O)[O-])o1	-511.0*
CCC(C)(C)C1CCC(=NNC(=S)Nc2ccccc2)CC1 (stereo not given)	-124.3*
SMILES	aSyn UTR act
COc1ccc(Cl)cc1C(=O)Nc1ccc2c(c1)OCO2	-129.9*
Cc1cc(=O)[nH]c(S/C=C/c2ccccc2)n1	-78.2*
N=C1/C(=C/c2ccc(OCc3ccccc3F)cc2)C(=O)N=C2SC(CC(=O)N3CCOCC3)=NN12	-92.9*
O=C(O)c1ccc(-c2nnc(-c3cccc(Br)c3)o2)cc1	-201.9*
CCOC(=O)c1sc(NC(=O)c2ccc(Cl)s2)cc1C	-196.2*
Cc1nn2c(N)c(-c3ccccc3)cnc2c1-c1ccccc1	-131.2*
COc1cccc(OCc2nnc(-c3cccs3)o2)c1	-141.8*
COc1ccc(OCc2cc(C(=O)NC(C)c3cnn(C)c3)no2)c(Cl)c1 (stereo not given)	-105.7*
Cc1ccc(C(=O)Nc2ccccc2C(N)=O)o1	-78.1*
CCN1CCN(C(=O)c2cc3c(-c4ccc(Cl)cc4)nn(C)c3s2)CC1	-68.0*

Compound activity (PubChem)
